Rows were chosen to be rich in hits. Some 18% of all compounds tested hit in one or more screens of this group.
DT40 TDP1 no CPT: qHTS for Inhibitors of human tyrosyl-DNA phosphodiesterase 1 (TDP1): qHTS in cells in absence of CPT | DT40 Tdp1-/- hTDP1 cells, no CPT, ATP luminescence, 48 h | Potency, µM (series often up to 46.2 µM), without a hit: at the top dose activity change, negative = growth inhibition, hits mostly inhibitors | 420,000 tested, 15% active; also: potency is read from the fitted curve at half-maximal effect; % is scaled to controls: 0 for no effect and ±100 for the full control effect; nearly all actives have a fitted effect of over 55% in size
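Chicken DT40 Tdp1-/- cells complemented with human TDP1, screened without camptothecin (DMSO vehicle only), 400 cells/well. Compounds pin-transferred, cells incubated at 37 °C for at least 48 hr. Growth read as ATP-dependent luminescence (CellTiter-Glo, 30 min at RT).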
DT40 TDP1 CPT: DT40-hTDP1 cell growth loss with CPT; Potency, µM (series often up to 46.2 µM), inactives show top-dose activity change, negative = growth inhibition, hits mostly inhibitors; 420,000 tested, 12% active; AID 686979; chicken DT40 Tdp1-/-;hTDP1 cells + 20 nM CPT, ATP luminescence, 48 h; also: potency is read from the fitted curve at half-maximal effect; % is scaled to controls: 0 for no effect and ±100 for the full control effect; nearly all actives have a fitted effect of over 55% in size
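Chicken DT40 Tdp1-/- cells stably complemented with human TDP1 were seeded at 400 cells/well in medium containing 20 nM camptothecin, exposed to pin-transferred compounds, and grown at 37 °C for at least 48 hr. Viability was read as ATP luminescence.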
TDP1 block: TDP1 (human) enzyme inhibition. Q9NUW8. recombinant TDP1, AlphaScreen DNA substrate cleavage. Potency, µM (series often up to 130 µM), without a hit: at the top dose activity change, negative = inhibition, hits mostly inhibitors. 350,000 tested, 0.28% active. AID 485290; also: potency is read from the fitted curve at half-maximal effect; % is scaled to controls: 0 for no effect and ±100 for the full control effect; nearly all actives have a fitted effect of over 40% in size
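Signal: AlphaScreen proximity between streptavidin donor and anti-FITC acceptor beads on intact substrate. Reaction: Tdp1 1 nM, substrate 15 nM final, 5 min RT after 15 min compound preincubation.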
VDR inh: blocks the human vitamin D receptor; 400,000 tested, 0.93% active; Potency, µM, without a hit: max response, negative = inhibition, hits mostly inhibitors; AID 504847; VDR-SRC2-3 peptide fluorescence polarization, 2 h; also: potency is read from the fitted curve at half-maximal effect; % is scaled to controls: 0 for no effect and ±100 for the full control effect
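Fluorescence polarization assay measuring small-molecule disruption of VDR binding to the coregulator peptide SRC2-3. Compounds were pin-transferred (23 nl) into the reagent mix and incubated 2 h at room temperature before reading.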
PLK1 PBD block: inhibitors of human PLK1 polo-box domain binding. Potency, µM, inactives show max response, negative = inhibition, most hits filed as inhibitors. P53350. 360,000 tested, 2.8% active. Plk1 PBD binding of FITC phosphopeptide, fluorescence polarization; also: potency is read from the fitted curve at half-maximal effect; series mostly up to about 57 µM; % is scaled to controls: 0 for no effect and ±100 for the full control effect; nearly all actives have a fitted effect of over 65% in size
GCN5L2 inh-1: blocks human GCN5L2 histone acetyltransferase; Potency, µM (top dose mostly 58.9 µM), for inactives: top-dose activity change, negative = inhibition, hits mostly inhibitors; 390,000 tested, 0.21% active; GCN5L2 HAT assay, ThioGlo1 CoA-SH fluorescence; Q92830; also: potency is read from the fitted curve at half-maximal effect; % is scaled to controls: 0 for no effect and ±100 for the full control effect
Target sequence (Q92830 whole entry, looked up): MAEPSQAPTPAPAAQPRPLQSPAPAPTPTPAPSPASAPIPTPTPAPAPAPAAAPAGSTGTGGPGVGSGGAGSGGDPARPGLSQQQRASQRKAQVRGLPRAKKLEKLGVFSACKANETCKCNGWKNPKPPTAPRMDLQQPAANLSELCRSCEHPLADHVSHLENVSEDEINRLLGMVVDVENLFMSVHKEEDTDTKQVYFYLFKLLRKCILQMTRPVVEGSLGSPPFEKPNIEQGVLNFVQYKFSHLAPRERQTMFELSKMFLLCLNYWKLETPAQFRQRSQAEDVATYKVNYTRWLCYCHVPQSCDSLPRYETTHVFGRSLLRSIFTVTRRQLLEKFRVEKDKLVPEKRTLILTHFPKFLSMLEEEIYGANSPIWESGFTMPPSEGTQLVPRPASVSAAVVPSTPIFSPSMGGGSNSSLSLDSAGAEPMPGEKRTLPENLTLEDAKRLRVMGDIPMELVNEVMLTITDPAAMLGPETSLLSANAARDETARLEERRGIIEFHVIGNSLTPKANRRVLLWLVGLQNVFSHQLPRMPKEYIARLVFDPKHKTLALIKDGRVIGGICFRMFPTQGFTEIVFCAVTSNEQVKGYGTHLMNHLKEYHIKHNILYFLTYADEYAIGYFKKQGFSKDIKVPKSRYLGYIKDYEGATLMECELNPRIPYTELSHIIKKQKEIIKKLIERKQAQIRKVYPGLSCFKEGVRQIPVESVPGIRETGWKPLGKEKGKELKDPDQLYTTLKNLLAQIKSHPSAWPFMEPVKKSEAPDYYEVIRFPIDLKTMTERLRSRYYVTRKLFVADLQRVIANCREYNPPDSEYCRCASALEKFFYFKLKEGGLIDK
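Preincubate 20nM GCN5L2 with compound 15 min, RT → add 50uM ThioGlo1 + 75uM H3(1-25) + 70uM acetyl-CoA → read fluorescence 0 and 20 min. Primary qHTS; fluorescent artifacts likely.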
GCN5L2 inh-2: confirmation of human GCN5L2 histone acetyltransferase inhibitors. shares compounds with GCN5L2 inh-1. Potency, µM, most hits filed as inhibitors. GCN5L2 HAT, ThioGlo1 CoA fluorescence, 20 min. 140 tested, 70% active
* = called active by the depositor; ! = a repeat was not active; [ ] = dose if it differs, or a comment. Calls follow the shape of the dose curve; as a rule, active = well fitted curve in the direction sought with a large enough effect; inconclusive = small, poorly fitted or top-dose-only effect, or another doubt; inactive = no such curve, though single readings can be large; an effect the other way counts as inactive or inconclusive.

How did COc1ccc2c(C(=O)NCCCCO)c(-c3ccc(S(C)(=O)=O)cc3)sc2c1 do in these assays?
DT40 TDP1 no CPT: -5%; DT40 TDP1 CPT: inconclusive; TDP1 block: 0%; VDR inh: 0%; PLK1 PBD block: -30%; GCN5L2 inh-1: inconclusive; GCN5L2 inh-2: 36*

What do the screens show for `O=C(CSc1nc2ccccc2s1)Nc1cc(C(=O)O)cc(C(=O)O)c1`?
DT40 TDP1 no CPT: 10%; DT40 TDP1 CPT: -1%; TDP1 block: -11%; VDR inh: -16%; PLK1 PBD block: inconclusive; GCN5L2 inh-1: 20µM*; GCN5L2 inh-2: inconclusive

How did N#Cc1c(C(F)(F)F)cc(-c2cccs2)nc1SCC(=O)Nc1ccc(F)cc1 do in these assays?
DT40 TDP1 no CPT: inconclusive; DT40 TDP1 CPT: inconclusive; TDP1 block: 0%[12.3 µM]; VDR inh: -10%; GCN5L2 inh-1: -4%

Results for CN(CC1(C)CCCO1)S(=O)(=O)c1ccc(Cl)c(S(N)(=O)=O)c1 (stereo unspecified) ?
DT40 TDP1 no CPT: -2%; DT40 TDP1 CPT: inconclusive

Results for Cn1c(SCC(=O)c2ccc(-c3ccccc3)cc2)nnc1-c1ccco1 ?
DT40 TDP1 no CPT: 26µM*; DT40 TDP1 CPT: -24%; TDP1 block: 0%; VDR inh: 8%; PLK1 PBD block: -4%; GCN5L2 inh-1: 28µM*; GCN5L2 inh-2: inconclusive

Results for O=C(CN1CCN(c2cccc(C(F)(F)F)c2)CC1)N(C1CCCC1)C1CCS(=O)(=O)C1 (stereo unspecified) ?
DT40 TDP1 no CPT: inconclusive; DT40 TDP1 CPT: inconclusive; TDP1 block: 0%; VDR inh: 9%; PLK1 PBD block: 6%; GCN5L2 inh-1: -6%

What do the screens show for `CN(c1ccccc1)c1ccc(/C=C(\CCC(=O)O)c2nc3ccccc3s2)cc1[N+](=O)[O-]`?
DT40 TDP1 no CPT: -7%; DT40 TDP1 CPT: -10%; TDP1 block: 6%; VDR inh: -13%; PLK1 PBD block: 24µM*; GCN5L2 inh-1: inconclusive; GCN5L2 inh-2: 20*

What do the screens show for `Clc1nc2ccccc2cc1-c1nnn(-c2ccccc2Br)n1`?
DT40 TDP1 no CPT: inconclusive; DT40 TDP1 CPT: inconclusive; VDR inh: -30%; PLK1 PBD block: inconclusive

Results for O=c1c2ccccc2sn1-c1cc(S(=O)(=O)N2CCOCC2)ccc1N1CCCC1 ?
DT40 TDP1 no CPT: 12µM*; DT40 TDP1 CPT: 5.8µM*; TDP1 block: -6%; VDR inh: inconclusive; PLK1 PBD block: 3µM*; GCN5L2 inh-1: 8.9µM*; GCN5L2 inh-2: 5.8*

What do the screens show for `O=C(COC(=O)c1c2c(nc3ccccc13)/C(=C/c1ccco1)CC2)NC1CCCC1`?
DT40 TDP1 no CPT: inconclusive; DT40 TDP1 CPT: 16µM*; VDR inh: -7%; PLK1 PBD block: inconclusive; GCN5L2 inh-1: 13µM*; GCN5L2 inh-2: 7.3*

How did COCCNc1oc(Cc2cccc3ccccc23)nc1C#N do in these assays?
DT40 TDP1 no CPT: inconclusive; DT40 TDP1 CPT: -3%; VDR inh: 10%; PLK1 PBD block: -8%; GCN5L2 inh-1: -4%

How did Cc1cccc(C(=O)Nc2sc3c(c2C(=O)N2CCCCC2)CCC(C)C3)c1 (stereo unspecified) do in these assays?
DT40 TDP1 no CPT: inconclusive; DT40 TDP1 CPT: inconclusive; VDR inh: -14%; GCN5L2 inh-1: -1%

How did CCCNC(=O)c1ccc2c(=O)c(O)c(-c3ccsc3)[nH]c2c1 do in these assays?
DT40 TDP1 no CPT: 18µM*; DT40 TDP1 CPT: inconclusive; TDP1 block: -4%; VDR inh: -21%; PLK1 PBD block: -6%; GCN5L2 inh-1: 32µM*; GCN5L2 inh-2: 16*

How did O=C1ON=C(c2ccc(Cl)cc2)/C1=C/c1ccc(O)cc1 do in these assays?
DT40 TDP1 no CPT: 12µM*; DT40 TDP1 CPT: 7.3µM*; TDP1 block: -2%; VDR inh: inconclusive; PLK1 PBD block: 0.47µM*; GCN5L2 inh-1: inconclusive; GCN5L2 inh-2: 26*

How did C[n+]1ccccc1/C=C/c1ccc(C#N)cc1 do in these assays?
DT40 TDP1 no CPT: 5%; DT40 TDP1 CPT: 17%; VDR inh: 0%; PLK1 PBD block: inconclusive; GCN5L2 inh-1: inconclusive; GCN5L2 inh-2: 29*

How did COc1ccc2c(c1)c1ncn(CCN3CCCC3)c(=O)c1n2C do in these assays?
DT40 TDP1 no CPT: 1%; DT40 TDP1 CPT: -1%; TDP1 block: 3%; VDR inh: 0%; PLK1 PBD block: 0%; GCN5L2 inh-1: -8%

What do the screens show for `O=c1c2ccccc2sn1-c1cc(S(=O)(=O)N2CCOCC2)ccc1N1CCOCC1`?
DT40 TDP1 no CPT: 4.5µM*; DT40 TDP1 CPT: 4.5µM*; TDP1 block: -1%; VDR inh: 18µM*!; PLK1 PBD block: 0.84µM*; GCN5L2 inh-1: 1.6µM*; GCN5L2 inh-2: 4.1*

What do the screens show for `Fc1ccc(Cc2cn3cc(-c4ccc(F)cc4)nc3s2)cc1`?
DT40 TDP1 no CPT: -39%; DT40 TDP1 CPT: inconclusive; TDP1 block: 2%; VDR inh: 9%; GCN5L2 inh-1: -5%

What do the screens show for `CCOc1ccc(CN(C)C(=O)CN2C(=O)NC(c3ccccc3)(c3ccccc3)C2=O)cc1`?
DT40 TDP1 no CPT: inconclusive; DT40 TDP1 CPT: inconclusive; TDP1 block: 0%[56.1 µM]; VDR inh: -2%; PLK1 PBD block: -4%; GCN5L2 inh-1: -7%

How did O=C(OCCN1C(=O)c2cccc3c(N4CCOCC4)ccc(c23)C1=O)c1cccc(Cl)c1 do in these assays?
DT40 TDP1 no CPT: 8.2µM*; DT40 TDP1 CPT: 18µM*; TDP1 block: 3%; VDR inh: 9%; PLK1 PBD block: 21µM*; GCN5L2 inh-1: inconclusive; GCN5L2 inh-2: inconclusive

How did Cc1nc2ccc(NC(=O)c3cc([N+](=O)[O-])cc([N+](=O)[O-])c3Cl)cc2s1 do in these assays?
DT40 TDP1 no CPT: 6.5µM*; DT40 TDP1 CPT: 5.2µM*; TDP1 block: 2%; VDR inh: inconclusive; PLK1 PBD block: 2.7µM*; GCN5L2 inh-1: inconclusive; GCN5L2 inh-2: 8.1*

Results for CC(C)c1ccc(S(=O)(=O)/N=C2\C=C(NS(=O)(=O)c3ccccc3)C(=O)c3ccccc32)cc1 ?
DT40 TDP1 no CPT: inconclusive; DT40 TDP1 CPT: inconclusive; VDR inh: 79µM*; PLK1 PBD block: 24µM*; GCN5L2 inh-1: 22µM*; GCN5L2 inh-2: 9.1*

Screens from PubChem BioAssay.
